Shown are actives, neighbours in structure and some others; about 19% of the full set was active somewhere.
TDP1 block: TDP1 (human) enzyme inhibition | Q9NUW8 | 0.28% of 350,000 active | recombinant TDP1, AlphaScreen DNA substrate cleavage | Potency, µM (highest dose often 130 µM), usual class: inhibitors; further: nearly all actives have a fitted effect of over 40% in size
Target sequence (Q9NUW8 whole entry, looked up): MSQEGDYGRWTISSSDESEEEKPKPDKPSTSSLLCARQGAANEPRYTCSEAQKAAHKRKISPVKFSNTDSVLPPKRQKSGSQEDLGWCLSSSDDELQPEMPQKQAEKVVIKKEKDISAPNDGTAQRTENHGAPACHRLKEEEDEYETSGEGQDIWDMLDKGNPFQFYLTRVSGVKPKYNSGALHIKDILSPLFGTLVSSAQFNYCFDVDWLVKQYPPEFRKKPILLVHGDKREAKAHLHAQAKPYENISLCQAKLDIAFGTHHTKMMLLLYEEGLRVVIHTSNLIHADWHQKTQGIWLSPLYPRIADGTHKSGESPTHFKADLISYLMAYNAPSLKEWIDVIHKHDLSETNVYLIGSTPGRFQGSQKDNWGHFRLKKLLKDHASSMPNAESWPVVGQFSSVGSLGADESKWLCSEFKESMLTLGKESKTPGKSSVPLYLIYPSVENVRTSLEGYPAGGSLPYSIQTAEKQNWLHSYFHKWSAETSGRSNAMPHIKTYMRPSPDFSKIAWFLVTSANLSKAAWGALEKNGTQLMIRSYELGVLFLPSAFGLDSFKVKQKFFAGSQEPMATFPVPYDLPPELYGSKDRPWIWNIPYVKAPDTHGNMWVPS
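Recombinant human Tdp1 (E. coli-expressed, 1 nM final) preincubated with compounds 15 min at room temperature, then 5'-biotin/3'-phosphotyrosine-FITC DNA substrate (15 nM final) added for 5 min. AlphaScreen beads (10 ug/ml final) added 10 min; cleavage lowers signal.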
TDP1 cell CPT: growth inhibition of DT40 Tdp1-/-;hTDP1 cells with camptothecin (screen for TDP1 inhibitors); AID 686979; 12% of 420,000 active; Potency, µM (titrated, usually from 46.2 µM), actives largely listed as inhibitors; chicken DT40 Tdp1-/-;hTDP1 cells + 20 nM CPT, ATP luminescence, 48 h; further: nearly all actives have a fitted effect of over 55% in size
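Chicken DT40 Tdp1-/- cells complemented with human TDP1, 400 cells/well, exposed to compounds plus 20 nM camptothecin for at least 48 h at 37 C; viability read as ATP content by CellTiter-Glo luminescence.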
RORg inh: inhibitors of mouse ROR gamma transcriptional activity. P51450. Drosophila S2 Gal4-RORgamma UAS-luciferase reporter, 20 h. Potency, µM (highest dose often 53.6 µM), most hits filed as inhibitors. 5.4% of 310,000 active. AID 2551; further: nearly all actives have a fitted effect of over 60% in size
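Using a luciferase readout, inhibitors were identified by reduced reporter activity in Drosophila cells coexpressing a copper-inducible Gal4–ROR gamma fusion and UAS-driven Photinus luciferase, incubated 20 hr after 700 uM copper sulfate.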
VP16 counter: Gal4-VP16 reporter inhibition counter-screen. Drosophila S2 Gal4-VP16 UAS-luciferase, luminescence, 20 h. Potency, µM (series often up to 53.6 µM), most hits filed as inhibitors. 3.5% of 310,000 active. AID 2546;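 further: Gal4-VP16 expression switched on by copper sulfate through the metallothionein promoter; nearly all actives have a fitted effect of over 50% in size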
TDP1 cell noCPT: qHTS for Inhibitors of human tyrosyl-DNA phosphodiesterase 1 (TDP1): qHTS in cells in absence of CPT. DT40 Tdp1-/- hTDP1 cells, no CPT, ATP luminescence, 48 h. Potency, µM (series often up to 46.2 µM), usual class: inhibitors. 15% of 420,000 active; further: nearly all actives have a fitted effect of over 55% in size
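Growth of hTDP1-complemented DT40 Tdp1-knockout cells is measured by ATP luminescence after at least 48 hr compound exposure at 37 °C, with DMSO substituting for the 20 nM CPT used in the parallel screen.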
Each line names hits and unclear results; the compound was inactive in the other large screens. The call rests on the fitted dose curve; in most records, active means well fitted curve in the direction sought with a large enough effect; inconclusive means small, poorly fitted or top-dose-only effect, or another doubt; inactive means no such curve, though single readings can be large; an effect the other way counts as inactive or inconclusive.

Cc1sc2ncnc(N3CCN(C(=O)c4ccco4)CC3)c2c1C	RORg inh inconclusive, TDP1 cell noCPT 21µM
Cc1ccsc1/C=C1/C(=O)NN(c2ccccc2)C1=O	RORg inh inconclusive, VP16 counter inconclusive
Cc1cccc(N2CCN(C(=O)c3ccc(CS(=O)c4cccc(Cl)c4)o3)CC2)c1C (stereo not drawn)	TDP1 cell CPT 0.82µM, TDP1 cell noCPT 0.92µM (no result: RORg inh, VP16 counter)
COc1ccc(Cn2c(SCc3cc(C)ccc3C)nc3cc(OC)c(OC)cc3c2=N)cc1	TDP1 cell CPT 8.2µM, TDP1 cell noCPT 7.3µM
CCOC(=O)c1c(NC(=O)C2C3C=CC(C3)C2C(=O)O)sc2c1CC(C)CC2 (stereo not drawn)	TDP1 cell CPT inconclusive
CC(=O)NNc1ncnc2c1cnn2-c1ccc(C)c(Cl)c1	RORg inh inconclusive, VP16 counter inconclusive
CSc1ccc(/C=N/NC(=O)c2ccc(-n3cnnn3)cc2)cc1	none (no result: RORg inh, VP16 counter)
COc1ccc2c(c1)C(=O)CCC2c1ccccc1 (stereo not drawn)	TDP1 cell noCPT inconclusive (no result: TDP1 block)
COc1cc(CNC(=O)c2ccc(NC(=O)N3CCCCc4ccccc43)cc2)cc(OC)c1OC	TDP1 cell CPT 18µM, TDP1 cell noCPT 10µM (no result: RORg inh, VP16 counter)
O=C(O)COc1ccccc1/C=N/NC(=O)CSc1nnc(SCc2cccc3ccccc23)s1	TDP1 cell noCPT inconclusive
CCc1ccccc1NC(=O)c1cc(-c2ccc(Cl)s2)nc2ccccc12	TDP1 cell CPT inconclusive, TDP1 cell noCPT inconclusive (no result: RORg inh, VP16 counter)
CN(C)S(=O)(=O)c1ccc(Cl)c(C(=O)Nc2ccc(S(=O)(=O)N3CCOCC3)cc2)c1	TDP1 cell CPT 10.3µM, TDP1 cell noCPT 9.2µM
COc1ccc(C2=CSC3=NCCN23)cc1F	none
O=c1[nH]c2ccccc2cc1CN(Cc1cccnc1)S(=O)(=O)c1ccc([N+](=O)[O-])cc1	TDP1 cell noCPT inconclusive
CSc1nc2ccc(S(=O)(=O)N3CCOCC3)cc2s1	none
O=C(c1ccc(CS(=O)Cc2cccc(Cl)c2)o1)N1CCN(c2ccc(F)cc2)CC1 (stereo not drawn)	TDP1 cell CPT inconclusive, TDP1 cell noCPT 16µM (no result: TDP1 block, RORg inh, VP16 counter)
O=c1c2cc3c(cc2[nH]c(=S)n1C1CCN(Cc2ccccc2)CC1)OCO3	TDP1 cell CPT 26µM, RORg inh 5µM, VP16 counter 3.5µM, TDP1 cell noCPT inconclusive
Cc1coc2c(C)c3oc(=O)c(CC(=O)NCc4ccccc4)c(C)c3cc12	TDP1 cell CPT 5.8µM, TDP1 cell noCPT 4.61µM (no result: RORg inh, VP16 counter)
CCC(=O)Nc1ccc2c(c1)Cc1cc([N+](=O)[O-])ccc1-2	TDP1 cell CPT inconclusive, TDP1 cell noCPT 6.51µM (no result: TDP1 block, RORg inh, VP16 counter)
CCN(CC)CCNC(=O)c1nn(-c2ccc(Cl)cc2)c2c1CCc1cc(OC)ccc1-2	TDP1 cell CPT inconclusive, TDP1 cell noCPT 20.6µM (no result: TDP1 block, RORg inh, VP16 counter)
Cc1c(Cl)cccc1-c1ccc(CNc2ccc3[nH]c(=O)[nH]c3c2)o1	TDP1 cell CPT 3.26µM, TDP1 cell noCPT inconclusive (no result: RORg inh, VP16 counter)
Cn1c(=O)c2c(SCc3ccccn3)nc(C3CC3)nc2n(C)c1=O	TDP1 cell CPT inconclusive, TDP1 cell noCPT inconclusive
N#C/C(=C\Nc1ccc2c(c1)OCCO2)c1nc2ccccc2[nH]1	TDP1 cell CPT inconclusive, RORg inh 3.16µM, VP16 counter 5.01µM, TDP1 cell noCPT 20.6µM
CCOn1c(=O)c(-c2cccc([N+](=O)[O-])c2)[n+]([O-])c2ccccc21	none
CCn1nccc1NC(=O)c1csc([C@@H]2O[C@H](CO)[C@H](O)[C@H](O)[C@H]2O)n1	TDP1 cell CPT inconclusive (no result: TDP1 block, RORg inh, VP16 counter)
CC1(C)CC2CC(C)(CN2c2ncnc3ccccc23)C1 (stereo not drawn)	TDP1 cell CPT 8.2µM, TDP1 cell noCPT 9.2µM (no result: VP16 counter)
COc1ccc(-c2noc(CSc3nc4ccccc4c(=O)n3-c3ccccc3)n2)cc1OC	TDP1 cell CPT inconclusive, TDP1 cell noCPT inconclusive
O=C(NC(=S)NCC1CCCO1)c1ccccc1Br (stereo not drawn)	RORg inh inconclusive
NS(=O)(=O)c1ccc(CCNC(=O)c2ccc(Cl)s2)cc1	none
CCCCCCCCN1C(=O)[C@H](CC(=O)N2CCCCC2)C[C@@]2(C(=O)OC)CC(C)(C)CC=C12	TDP1 cell CPT 8.2µM, TDP1 cell noCPT 6.5µM (no result: TDP1 block, RORg inh, VP16 counter)
